# HT1080NT lethal: kills 2HG-producing HT-1080-NT fibrosarcoma cells; HT-1080-NT fibrosarcoma viability, CellTiter-Glo ATP luminescence, 48 h; Potency, µM (top dose mostly 46.1 µM), inactives show top-dose activity, negative = less viability, actives largely listed as cytotoxic; hit rate 1.6% among 360,000; AID 686970;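 also: NT is the 2HG producing partner of a matched IDH1 knockdown line; 0% = DMSO-treated cells and -100% = media-only wells without cells; nearly all actives have a fitted effect of over 55% in size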
#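 Toxicity toward the 2HG-producing NT line was scored as %Activity, normalised to DMSO and no-cell wells, from CellTiter-Glo luminescence after 48 hours' treatment.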
# HepG2 viability: HepG2 cytotoxicity, counter-screen for TGF-b inhibitors; HepG2 CAGA-GFP viability, ATP luminescence, 18 h; Potency, µM (series often up to 46.1 µM), for inactives: at the highest dose activity change, negative = cytotoxicity, most hits filed as cytotoxic; hit rate 0.76% among 410,000
#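 HepG2 CAGA-GFP cells (1000/well, DMEM with 1% FBS) received compound, then TGF-beta at 500 pg/mL final, and were incubated 18 hours at 37 degrees C. Viability was read by CellTiter-Glo luminescence. Media-only wells were set as complete cell-killing and DMSO as no toxicity.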
# KB-3-1 tox: KB-3-1 parental cell cytotoxicity; KB-3-1 viability, CellTiter-Glo ATP luminescence, 72 h; Potency, µM (highest dose often 46.1 µM), most hits filed as cytotoxic; hit rate 1.4% among 400,000; also: % is scaled to controls: 0 for no effect and ±100 for the full control effect; nearly all actives have a fitted effect of over 60% in size
#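 Screening of KB-3-1 cells (DMEM, 10% FBS, phenol-red free) ran from lowest to highest compound concentration; after 72 h at 37 °C viability was read luminescently and curves fitted.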
# TGFb SMAD3 inh: blocks TGF-b signaling | Potency, µM (doses to about 46.1 µM), inactives show at the highest dose activity, negative = inhibition, usual class: inhibitors | HepG2 CAGA-GFP TGF-b/SMAD3 reporter, GFP fluorescence, 18 h; TGF-beta stimulated, 500 pg/mL final | hit rate 1.2% among 410,000; also: % is scaled to controls: 0 for no effect and ±100 for the full control effect; nearly all actives have a fitted effect of over 65% in size
#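 GFP signal (ex488/em500-530) from TGF-beta-stimulated HEPG2 CAGA-GFP cells, 500 pg/mL final, 18 h at 37 degrees C in DMEM plus 1% FBS, normalized to unstimulated and DMSO-stimulated controls.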
# HT1080 IDH1KD tx: toxicity to HT-1080 IDH1 knockdown cells (counter line); HT-1080 IDH1 knockdown viability, ATP luminescence, 48 h; hit rate 2% among 360,000; Potency, µM (doses to about 46.1 µM), for the others: at the top dose activity, negative = toxicity, actives largely listed as cytotoxic; AID 686971;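 also: 0% = DMSO wells and -100% = cell-free medium wells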
#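 In this qHTS, HT-1080 cells depleted of IDH1 are exposed for 48 h at 37 °C to compound titrations. Toxicity is scored from CellTiter-Glo luminescence, with DMSO as full viability and medium alone as none.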
# KB-V1 MDR tox: KB-V1 MDR subline cytotoxicity; hit rate 3.4% among 400,000; Potency, µM (highest dose often 46.1 µM), hits mostly cytotoxic; KB-V1 MDR cells viability, CellTiter-Glo, 72 h; AID 1347076; also: % is scaled to controls: 0 for no effect and ±100 for the full control effect; nearly all actives have a fitted effect of over 60% in size
#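 KB-V1 cells (P-gp-expressing MDR subline of KB-3-1) in phenol-red-free DMEM with 10% FBS were exposed to library compounds over a concentration series for 72 h at 37 degrees C. Viability read by CellTiter-Glo luminescence; concentration-effect curves fitted after normalization.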
# * = called active by the depositor; i = inactive; ? = inconclusive; . = not tested or not shown. Hits are enriched below; roughly 6.6% of the tested compounds scored in any of these assays. Calls follow the shape of the dose curve; as a rule, active = well fitted curve in the direction sought with a large enough effect; inconclusive = small, poorly fitted or top-dose-only effect, or another doubt; inactive = no such curve, though single readings can be large; an effect the other way counts as inactive or inconclusive. Potency is read from the fitted curve at half-maximal effect.
SMILES,HT1080NT lethal,HepG2 viability,KB-3-1 tox,TGFb SMAD3 inh,HT1080 IDH1KD tx,KB-V1 MDR tox
CCN(CC)c1nc(-c2ccccn2)nc(-c2ccccc2)c1C#N,-26%,-36%,?,?,-16%,16µM*
COc1ccc2c(c1)CC(NC(=O)Nc1ccc(NC(C)=O)cc1)CO2 (stereo not drawn),.,4%,i,-6%,.,i
Cc1ccc(C2CC(=O)c3cnc(N4CCc5ccccc5C4)nc3C2)cc1 (stereo not drawn),-3%,-5%,i,23%,-3%,23µM*
COc1ccc(NC(=O)C23CC4CC(C2)CC(n2cnc(Br)n2)(C4)C3)cc1Cl,-2%,-37%,i,-4%,-22%,9.2µM*
Fc1cccc(Cl)c1CNCCSc1nnnn1-c1ccccc1,.,3%,i,-3%,.,i
CCc1ccccc1NC(=O)CC1S/C(=N\c2nccs2)N(CC)C1=O (stereo not drawn),3%,-5%,i,-13%,-3%,8.2µM*
COc1ccc(-c2nc(CSCC(=O)NCc3ccco3)c(C)o2)cc1,4%,4%,i,-4%,8%,13µM*
Cc1ccccc1NC(=O)Nc1nc(C(N)Cc2ccccc2)cs1 (stereo not drawn),23µM*,-89%,i,?,?,i
COC(=O)c1cc(NC(=O)CC(=O)c2cccc(N)c2)cc(C(=O)OC)c1,?,2%,i,-11%,21µM*,i
Cc1ccc(Nc2nc(-c3c(C)nc4ncccn34)cs2)cc1,0.18µM*,-19%,0.0058µM*,?,?,0.33µM*
CCC(=O)Nc1c(C#N)c2nc3ccccc3nc2n1-c1ccc(C)cc1,2%,-18%,i,-23%,-1%,?
Cc1ccc(CCNc2ncnc3onc(C)c23)cc1,.,-25%,2.9µM*,-4%,.,i
CCOc1ccc2[nH]c(=O)c(CN(CCN3CCCC3)C(=S)Nc3ccccc3OCC)cc2c1,?,14µM*,?,16µM*,?,i
Cn1c(=NC(=O)c2ccco2)sc2ccccc21,-21%,1%,?,-18%,-7%,16µM*
O=C(Nc1c2c(nn1-c1ccc(F)cc1)CS(=O)(=O)C2)C12CC3CC(CC(C3)C1)C2,8%,2%,i,12%,2%,23µM*
Cc1nn(-c2ccc(N3CCCC3)nn2)c(C)c1CCC(=O)N1CCN(c2ccccc2)CC1,.,-18%,.,?,.,.
COc1ccccc1NC(=O)CSc1c2c(nc3ccccc13)CCC2,-6%,-9%,i,-10%,-26%,?
COc1ccc(/C=N/NC(=O)c2cccc(Br)c2)cc1CSc1ccccn1,5%,15%,?,-10%,7%,12µM*
Cc1cc(C(=O)NNc2ccccc2F)no1,5.2µM*,-4%,i,6%,2.6µM*,i
Cc1ccnc(SCC(=O)Nc2sc3c(c2C#N)CCC(C(C)(C)C)C3)n1 (stereo not drawn),25%,5%,?,24%,12%,13µM*
C[C@@H]1CCC(=O)N(CC[C@H](N=[N+]=[N-])c2ccccc2)CC1,3%,5%,i,-2%,2%,?
CSc1cccc(NC(=O)c2ccc3c(c2)c(C)c(C)n3Cc2ccc(F)cc2)c1,.,-21%,i,-23%,.,i
